# Laboratory results taken from PubChem BioAssay (NCI).
# The panel holds about 79,000 compounds, 15% with a hit somewhere; the sample as a whole holds those more often. Unmarked numbers belong to inactive results. The source made the active and inactive calls. No stated cut-off is given here; in the data, active means growth inhibition above about 70%; inactive means the rest.
# Experiment: NCI Yeast Anticancer Drug Screen. Data for the rad50 strain (AID 155);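 further: 0% = growth of vehicle-only cultures of the same strain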
# Conditions: S. cerevisiae rad50 strain growth inhibition; at 50.0 µM; hits give high values
# Summary of the method: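 Compounds were tested on a yeast strain with an engineered DNA damage repair alteration; the reported value is growth inhibition normalised to vehicle treatment.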
row,Structure (SMILES),growth inhibition
1,O=C(/C=C/c1cccc(Cl)c1)c1ccccc1,95.7% (active)
2,COc1cccc(N2C(=O)C3CC(CC(C)(C)C)c4c([nH]c5ccccc45)C3C2=O)c1 (stereo not given),33.6%
3,O=C1c2ccccc2NC(=O)C2C1C(c1ccccc1)CC2(O)c1ccccc1 (stereo not given),62.5%
4,CCOC(=O)C1SC(=Nc2ccc(Cl)cc2)N=C1C (stereo not given),88.8% (active)
5,COC(=O)c1nc(=S)[nH]c(C(=O)OC)c1C(=O)c1ccccn1,82% (active)
6,Cn1c2c(c3ccccc31)CCN1C[C@@H]3CCCC[C@H]3C[C@@H]21,65%
7,CCCCCCCCCCCC1=NCCN1CCNCCCC,36.6%
8,CN=C(N)N/N=C(\C)c1ccc2c(c1)Cc1cc(/C(C)=N/NC(N)=NC)ccc1-2,87% (active)
9,O=C(Nc1ccccc1)OCCc1ccc(Br)cc1,13.2%
10,CN(C)CC/C(=N\Nc1ccc(Cl)cc1)c1ccccc1,99.2% (active)
11,O=C1Nc2ccccc2/C1=N\N=c1/scc(-c2ccccc2)n1-c1ccccc1,59.5%
12,CC(C)(C)C(=O)CC(=O)C(F)(F)C(F)(F)C(F)(F)F.CC(C)(C)C(=O)CC(=O)C(F)(F)C(F)(F)C(F)(F)F.CC(C)(C)C(=O)CC(=O)C(F)(F)C(F)(F)C(F)(F)F.[Fe],38.5%
13,COc1cc(N=Nc2cccc(S(N)(=O)=O)c2)c2ccccc2c1N,95.3% (active)
14,O=C(/C=C/C(=O)OCCCl)OCCCl,69.2%
15,CCc1ccccc1NC(=O)C1=C(C)NC(C)=C(C(=O)Nc2c(CC)cccc2CC)C1c1ccc2c(c1)OCO2 (stereo not given),89.5% (active)
